Assay outcomes as filed in PubChem.
tim23-1 inh: growth inhibitors of tim23-1 mutant yeast, primary screen, luminescence, uHTS; AID 463212, 2010; S. cerevisiae tim23-1 growth, BacTiter-Glo luminescence, 24 h; inhibition, % at 20 µM; hit rate 1.3% among 330,000;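 active = growth inhibition of the mutant yeast at or above 50%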;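 also: temperature-sensitive mutant grown at 25 °C; plate controls were DMSO-treated mutant yeast for no effect and medium wells lacking yeast for full effect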
TIM10 inh: growth inhibitors of isogenic TIM10 control yeast, primary screen, counter-screen for tim10-1 yeast inhibitor project, luminescence, uHTS; hit rate 1.4% among 330,000; S. cerevisiae TIM10 strain growth, BacTiter-Glo luminescence, 24 h; inhibition, % at 10 µM;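 active = inhibition of 40% or more at the single tested concentration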;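 also: wild-type TIM10 isogenic control strain grown at permissive 25 °C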
tim10-1 inh: growth inhibitors of tim10-1 mutant yeast, primary screen, luminescence, uHTS. AID 463190, 2010. hit rate 2.2% among 330,000. inhibition, % at 20 µM. S. cerevisiae tim10-1 ts strain growth, BacTiter-Glo, 24 h;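 active = inhibition of at least 40%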;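 also: mutant grown at 25 °C; 0% = DMSO wells with yeast and 100% = wells holding no yeast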
NALP3 yeast inh: NALP3 inflammasome inhibitors in reconstituted yeast, primary screen, luminescence, uHTS. Yeast reconstituted NLRP3/ASC/caspase-1, beta-gal luminescence, 24 h. inhibition, % at 10 µM. hit rate 0.39% among 330,000;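 active = inhibition of 50% or more; inactive = inhibition below 50%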;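 also: plate controls were induced DMSO wells for no effect and uninduced yeast grown without galactose for full effect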
NALP1 inh: NALP1 inflammasome inhibitors in reconstituted yeast, colorimetric, S. cerevisiae, triplicate retest; S. cerevisiae NALP1/ASC/caspase-1 growth, X-gal OD620, 72 h; inhibition, % at 10 µM; hit rate 0.61% among 280,000; in the data active = inhibition mostly above about 24%, no sharp cut-off; inactive = mostly below about 32%
tim23-1 confirm: tim23-1 mutant yeast growth inhibitors, confirmation, luminescence, single concentration; shares compounds with tim23-1 inh; inhibition, % at 20 µM; AID 463218, 2010; S. cerevisiae tim23-1 growth, BacTiter-Glo luminescence, 24 h; hit rate 83% among 4,400;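 active = inhibition above about 39% in either of two replicate wells at 20 µM, limit read from the data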;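 also: temperature-sensitive tim23-1 mutant grown at 25 °C; 0% = DMSO wells with yeast and 100% = medium wells without yeast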
Active calls of the source: *; . = no result shown. In the library only some 4% were active in any assay of this set; here they are far more common.

SMILES	tim23-1 inh	TIM10 inh	tim10-1 inh	NALP3 yeast inh	NALP1 inh	tim23-1 confirm
Nc1ccc(O)c2c1C(=O)c1ccccc1C2=O	53*	1	13	10	-16	55*
CSc1nc2nc3c(cc2c(=O)n1-c1ccccc1C)CCCC3	55*	10	17	10	14	44*
CCN(CC)Cc1c(C(=O)N2CCc3ccccc3C2)nc2ccc(Cl)cn12	9	-1	-4	21	4	.
CCOC(=O)c1cccc(NC(=O)c2cc3ccccc3o2)c1	58*	27	23	35	-2	52*
COC(=O)C1=NN(c2ccc(C)cc2)C2(S1)SC(C(C)=O)=C(C)N2c1ccccc1 (stereo not drawn)	51*	25	35	-1	11	40*
CCCCS/C(N)=N/N=C/c1ccccc1O	58*	24	37	31	9	66*
N#CC(C#N)=C1NC2(CCCCC2)Cc2ccccc21	12	24	20	1	6	.
Cc1ccc(NC(=O)CSc2nc3ccccc3nc2N2CCCC2)cc1	22	-2	7	11	12	.
CCOC(=O)C1=C(C)N=c2s/c(=C\c3ccncc3)c(=O)n2C1c1ccc2c(c1)OCO2 (stereo not drawn)	53*	23	40	11	17	49*
COc1ccc(CC2=CC(=O)c3ccccc3C2=O)cc1	66*	36	30	28	-8	75*
CC1CCN(c2ccccc2NC(=O)c2ccc(F)cc2)CC1	25	19	26	5	5	.
Cc1ccc(N=N/C(=C\O)C(=O)c2ccncc2)cc1	71*	6	13	18	4	64*
CC1CCc2c(sc3ncnc(SCC(=O)c4ccccc4)c23)C1 (stereo not drawn)	7	0	6	9	7	.
CN(C)S(=O)(=O)n1cnc2ccccc21	3	-1	7	-6	6	.
O=C(CCc1ccccc1)N[C@@H]1c2ccccc2CC[C@@H]1OCc1ccccc1	37	1	22	.	.	.
Cc1ccc(-c2nc(Nc3cccc(O)c3)c3ccccc3n2)cc1	83*	22	16	25	22	-21
Cc1cccc(NC(=S)NC(=O)c2ccco2)c1C	56*	25	31	12	-3	17
COc1cccc(CNC(=O)c2cc(S(=O)(=O)N3CCOCC3)cn2C)c1	-7	2	5	-3	26	.
O=C(O)c1cn(-c2ccc(N3CCCC3)c(F)c2)c2c(F)c(F)c(F)cc2c1=O	53*	0	5	13	2	16
Cn1nc(C(F)(F)F)c2cc(NC(=O)OCc3ccc(C(C)(C)C)cc3)sc21	6	15	9	8	19	.
Cc1coc2c(C)c3oc(=O)c(CCC(=O)N(C)CC(=O)O)c(C)c3cc12	11	-1	17	13	6	.
COc1ccc(NC(=O)CC2C(=O)N(C)C(=S)N2CCc2ccc(F)cc2)cc1 (stereo not drawn)	15	7	14	8	19	.
O=C(Nc1cccc(Cl)c1)ON=C1c2ccccc2-c2ccccc21	62*	8	17	4	21	46*
O=C(O)CN1CCCCCC1=O	0	10	12	10	-6	.
O=CN(/C=C1\Sc2ccccc2C1=O)Cc1ccccc1	68*	23	31	30	13	66*
SMILES	tim23-1 inh	TIM10 inh	tim10-1 inh	NALP3 yeast inh	NALP1 inh	tim23-1 confirm
N=c1n(CCO)c2ccccc2n1CCOc1ccccc1	65*	3	-3	7	5	2
CC(C)(C)NS(=O)(=O)c1cnc(Cl)c(Cl)c1	2	-27	2	6	-7	.
CN(C)CCOc1ccc(-c2c(-c3ccsc3)sc3ccccc23)cc1	76*	14	25	48	.	57*
CCCC(=O)NC(c1ccc(Cl)cc1)c1ccc2cccnc2c1O (stereo not drawn)	60*	-23	-4	12	1	60*
O=C(Nc1ccccc1)c1c2c(nc3ccccc13)CCCC2	-5	-5	9	-14	18	.
CCc1nc(N2CCN(C(=O)CCl)CC2)c2c3c(sc2n1)CC(C)CC3 (stereo not drawn)	55*	38	15	24	40*	39
CCOC(=O)C1=NNC(C(=O)c2ccc(Cl)cc2)C1c1ccc(OC)cc1 (stereo not drawn)	8	24	22	4	-1	.
O=C(CCCc1ccccc1)NCc1ccc(F)cc1	-3	-25	-18	8	34	.
NC(=O)COc1cccc2cccnc12	7	0	0	7	2	.
CCOc1ccc(C(=O)CN2CCN(S(=O)(=O)c3ccc(Br)cc3)CC2)cc1	23	13	17	19	-1	.
NS(=O)(=O)c1ccc(NC(=O)CSc2n[nH]c(=O)n2C2CC2)cc1	6	12	6	10	.	.
CCCCN(C(=O)c1ccc2c(c1)OCO2)c1c(N)n(CCCC)c(=O)[nH]c1=O	52*	10	19	20	.	53*
Nc1cc(C(=O)N2CCN(c3ccc([N+](=O)[O-])cc3)CC2)ccc1N1CC2CC(C1)c1cccc(=O)n1C2 (stereo not drawn)	5	10	13	8	8	.
COc1cc(CN2CCN(C(=O)c3ccc(-c4ccccc4)cc3)CC2)cc(OC)c1OC	30	16	20	2	10	.
CCOC(=O)c1sc(N(Cc2ccccc2)C(=O)CCl)nc1C	62*	14	20	11	11	48*
COc1ccc(-c2cccc(NC(=O)c3cccs3)c2)nn1	62*	-10	10	8	.	56*
CCc1nc2cccnc2n1-c1ccc(CC(=O)NCCOC)cc1	-9	0	3	2	20	.
CC1CN(c2ccc([N+](=O)[O-])c(NCCOc3ccc(Cl)cc3)c2)CC(C)N1 (stereo not drawn)	50	34	28	29	16	.
CCCCC(=O)NC(=S)Nc1c(C)cc(Br)cc1C	-25	20	34	19	6	.
COc1ccc(CNc2nc3nc(C)c(Cl)c(C)n3n2)cc1	28	19	17	22	-9	.
